The record followed here is ChEMBL document CHEMBL3433997, “St. Jude Leishmania screening dataset” (2016).

In the first test the target is Hexose transporter 1 (Plasmodium falciparum) (UniProt O97467). Nature of the test: ST_JUDE_LEISH: Cytotoxicity at 2uM final concentration against transgenic Leishmania Mexicana promastigotes LmPfHT that are glucose transport deficient and complemented with the Plasmodium falciparum hexose transporter. Activity is measured by DNA content using SYBR green in vitro. It counts as functional.
What is called inhibition is the relative decrease from the control value, in per cent. In the case of `Oc1ccc(CCNc2nc(NCCCOc3ccccc3-c3ccc(C(F)(F)F)cc3)nc(N3CCNCC3)n2)cc1`, the inhibition was -1.9%.

As for `O=C(Nc1ccc(C(=O)Oc2ccc3ccccc3c2)cc1)N[C@@H](Cc1ccc(O)cc1)C(=O)NC1CCN(Cc2ccc(O)cc2)C1` (stereo not given in full), the inhibition was -0.55%.

As for `Cc1ccc2[nH]c(C)c(Br)c(=O)c2c1`, the inhibition is -2.07%.

For the molecule `COC(=O)c1cc(OC2CCOC2=O)cc2c1OC(C)(C)O2` (stereo not given), the inhibition turned out to be 12.7%.

With `COc1ccc(CNC2Cc3ccccc3C2)cc1-c1cccc(S(=O)(=O)NCCN2CCCC2)c1`, the inhibition came to 1.69%.

On to `Cc1cc(-c2ccc(S(=O)(=O)Nc3cc4c(cc3OC(C)C)CCN(C)CC4)cc2)ccc1Cl`, for which the inhibition is -1.99%.

Regarding `C=C[C@]1(C)C[C@@H](OC(=O)c2cncn(COC)c2=O)[C@]2(C)[C@H](C)CC[C@]3(CCC(=O)[C@H]32)[C@@H](C)[C@@H]1O`, the inhibition is -0.92%.

In the case of `Cc1cccc(Cl)c1Nc1nnc(-c2cccc(C(=O)NC[C@@H]3CC[C@H]4C[C@@H]3C4(C)C)c2)o1`, the inhibition came out at 8.97%.

In the case of `CCCC(=O)Nc1ccc(Cl)c(NC(=O)COc2cc(C)ccc2C(C)C)c1`, the inhibition was 8.41%.

For the molecule `CCNc1cc(C(=O)N[C@@H](Cc2ccccc2)[C@H](O)CNC(C)(C)CCCC(C)C)cc(N2CCCC2=O)c1`, the inhibition is 1.71%.

As to `FC(F)(F)c1ccc2[nH]c(-c3cccc(-c4ccc(CNCCc5ccncc5)cc4)c3)nc2c1`, the inhibition was 0.52%.

`CC(=O)c1ccc(S(=O)(=O)N2CCC(C(=O)Nc3ccccc3N3CCCC3)CC2)cc1`: the inhibition is 0.67%.

Consider `O=C(N[C@@H](CC1CCCCC1)C(=O)NC1CCCc2ccccc21)c1ccc(O)c(-c2ccc(Cl)c(Cl)c2)c1` (stereo not given in full), for which the inhibition is 0.75%.

Turning to `O=C(Cn1c(CCc2cccc(F)c2F)cc(=O)c2ccccc21)N(Cc1ccc(-c2ccc(C(F)(F)F)cc2)cc1)C1CCN(CCN2CCOCC2)CC1`, the inhibition was 1.75%.

Consider `CC(C)NCc1ccc(-c2cccc(NC(=O)c3ccc(Cl)cc3)c2)cc1`, for which the inhibition came to 6.77%.

For `COc1cc2ncnc(Nc3ccc4nc(-c5ccccc5)[nH]c4c3)c2cc1OC`, the inhibition amounted to 3.9%.

As for `Cc1cccc2nc(-c3cccc(-c4ccc(C(=O)N5CCCCC5C(C)O)cc4)c3)[nH]c12` (stereo not given), the inhibition came to 4.66%.

For the molecule `Clc1cc(Nc2ncnc3cc(C#C[C@H]4CCCN4)sc23)cc2nc(Cc3ccccc3)[nH]c12`, the inhibition was -0.56%.

Regarding `CC(Nc1cc(-c2ccccn2)nc(-c2ccccn2)n1)c1ccccc1` (stereo not given), the inhibition was 12.8%.

For the molecule `Cc1cc(NCCC(=O)NCCc2ccccc2)nc(NCCc2ccc(F)cc2)n1`, the inhibition was determined as 3.87%.

For `c1cncc(CCNCc2ccc(-c3ccc(CNC4Cc5ccccc5C4)cc3)cc2)c1`, the inhibition amounted to 3.57%.

As for `Clc1ccccc1OCc1ccccn1`, the inhibition turned out to be 2.07%.

Regarding `COc1cc(CN2CCC(N3CCc4cc(NC(=O)c5cc(C)on5)ccc43)C2)ccc1F` (stereo not given), the inhibition was 2.25%.

Regarding `O=C(CCCCCNC(=O)c1ccc(O)c(-c2cccc(C(F)(F)F)c2)c1)NCCN1CCCCC1`, the inhibition stood at 4.36%.

Turning to `CN(C)c1ccc(CN2CCC(NC(=O)c3ccc(-c4cccc(C(F)(F)F)c4)s3)CC2)cc1`, the inhibition is -0.72%.

With `CC1CN(c2cnn(C/C=C/c3ccc(NC(=O)c4ccc5nonc5c4)cc3)c(=O)c2Cl)CC(C)N1` (stereo not given), the inhibition turned out to be 4.17%.

With `COCCNCc1ccc(-c2ccccc2CNC2CCN(Cc3ccccc3)CC2)cc1`, the inhibition came to 2.36%.

As for `O=C(Nc1cccc(F)c1)N1CCC(CN2CCOC(c3ccccc3)(c3ccccc3)C2)CC1`, the inhibition is 4.01%.

In the case of `O=S(=O)(NC1=NCCC1)c1cccc(Nc2nc(C(F)(F)F)nc3ccccc23)c1`, the inhibition is -1.27%.

For `COC(=O)CCCCCOc1cc(Cc2cnc(N)nc2N)cc(OC)c1OC`, the inhibition is -5.95%.

On to `C=CCCCNCC(NCCCNc1cc(=O)c2ccccc2[nH]1)c1cc(Br)cc(Br)c1` (stereo not given), for which the inhibition was -0.98%.

In the case of `N=c1c(C(=O)NCc2ccccc2)cc2c(=O)n3ccccc3nc2n1CCc1ccccc1`, the inhibition is 4.07%.

On to `Nc1nccc2ccc(-c3ccc(Oc4ccccc4)cc3)cc12`, for which the inhibition came to 15.8%.

`Oc1cc(NC[C@@H]2CCC[C@@H]2NCc2ccc(Cl)c(Cl)c2)nc2ccccc12`: the inhibition was 8.79%.

In the case of `COc1ccc(NC(=O)[C@H](Cc2ccccc2)Nc2nc(NCCN3CCCC3)ncc2C)cc1`, the inhibition was found to be 2.57%.

As to `Cc1cc(N[C@@H](Cc2ccccc2)C(=O)NCCOc2ccccc2)nc(NCc2ccccc2C)n1`, the inhibition was found to be 7.01%.

For `O=C(Nc1cccc(CN2CCCN(Cc3ncc[nH]3)CC2)c1)c1ccc2ccccc2c1`, the inhibition is -3.48%.

As to `O=C(NC1CCN(Cc2ccccc2)CC1)c1cc(-c2ccncc2)nc2ccc(Cl)cc12`, the inhibition stood at 3.26%.

Consider `Cc1cc(N[C@@H](Cc2ccccc2)C(=O)NCCc2ccccc2)nc(NCCc2ccccc2)n1`, for which the inhibition stood at 3.79%.

In the case of `O=C(NCC(c1ccc(C(F)(F)F)cc1)N1CCCC1)c1cc(-c2ccncc2)c(-c2cccc(O)c2)o1` (stereo not given), the inhibition is -0.82%.

Another test addresses Glucose transporter (Leishmania mexicana) (UniProt O61059). Nature of the test: ST_JUDE_LEISH: Cytotoxicity at 2uM final concentration against transgenic Leishmania Mexicana promastigotes LmGT2 that are glucose transport deficient and complemented with the L. Mexicana glucose transporter 2. Activity is measured by DNA content using SYBR green in vitro. Type of test: functional.
Regarding `Oc1ccc(CCNc2nc(NCCCOc3ccccc3-c3ccc(C(F)(F)F)cc3)nc(N3CCNCC3)n2)cc1`, the inhibition was -0.21%.

On to `O=C(Nc1ccc(C(=O)Oc2ccc3ccccc3c2)cc1)N[C@@H](Cc1ccc(O)cc1)C(=O)NC1CCN(Cc2ccc(O)cc2)C1` (stereo not given in full), for which the inhibition was -2.23%.

Turning to `Cc1ccc2[nH]c(C)c(Br)c(=O)c2c1`, the inhibition was -3.38%.

Take `COC(=O)c1cc(OC2CCOC2=O)cc2c1OC(C)(C)O2` (stereo not given): the inhibition amounted to 8.43%.

`COc1ccc(CNC2Cc3ccccc3C2)cc1-c1cccc(S(=O)(=O)NCCN2CCCC2)c1`: the inhibition worked out at 3.08%.

As for `Cc1cc(-c2ccc(S(=O)(=O)Nc3cc4c(cc3OC(C)C)CCN(C)CC4)cc2)ccc1Cl`, the inhibition is -2.35%.

For the molecule `C=C[C@]1(C)C[C@@H](OC(=O)c2cncn(COC)c2=O)[C@]2(C)[C@H](C)CC[C@]3(CCC(=O)[C@H]32)[C@@H](C)[C@@H]1O`, the inhibition worked out at 0.15%.

Consider `Cc1cccc(Cl)c1Nc1nnc(-c2cccc(C(=O)NC[C@@H]3CC[C@H]4C[C@@H]3C4(C)C)c2)o1`, for which the inhibition came to 6.65%.

Turning to `CCCC(=O)Nc1ccc(Cl)c(NC(=O)COc2cc(C)ccc2C(C)C)c1`, the inhibition turned out to be 8.05%.

As to `CCNc1cc(C(=O)N[C@@H](Cc2ccccc2)[C@H](O)CNC(C)(C)CCCC(C)C)cc(N2CCCC2=O)c1`, the inhibition was 3.47%.

Regarding `FC(F)(F)c1ccc2[nH]c(-c3cccc(-c4ccc(CNCCc5ccncc5)cc4)c3)nc2c1`, the inhibition is -0.21%.

Turning to `CC(=O)c1ccc(S(=O)(=O)N2CCC(C(=O)Nc3ccccc3N3CCCC3)CC2)cc1`, the inhibition is -0.38%.

In the case of `O=C(N[C@@H](CC1CCCCC1)C(=O)NC1CCCc2ccccc21)c1ccc(O)c(-c2ccc(Cl)c(Cl)c2)c1` (stereo not given in full), the inhibition amounted to 0.12%.

For `O=C(Cn1c(CCc2cccc(F)c2F)cc(=O)c2ccccc21)N(Cc1ccc(-c2ccc(C(F)(F)F)cc2)cc1)C1CCN(CCN2CCOCC2)CC1`, the inhibition came out at 1.28%.

With `CC(C)NCc1ccc(-c2cccc(NC(=O)c3ccc(Cl)cc3)c2)cc1`, the inhibition amounted to 7.51%.

Consider `COc1cc2ncnc(Nc3ccc4nc(-c5ccccc5)[nH]c4c3)c2cc1OC`, for which the inhibition turned out to be 2%.

As for `Cc1cccc2nc(-c3cccc(-c4ccc(C(=O)N5CCCCC5C(C)O)cc4)c3)[nH]c12` (stereo not given), the inhibition is 5.64%.

`Clc1cc(Nc2ncnc3cc(C#C[C@H]4CCCN4)sc23)cc2nc(Cc3ccccc3)[nH]c12`: the inhibition was -1.61%.

In the case of `CC(Nc1cc(-c2ccccn2)nc(-c2ccccn2)n1)c1ccccc1` (stereo not given), the inhibition came to 17.5%.

`Cc1cc(NCCC(=O)NCCc2ccccc2)nc(NCCc2ccc(F)cc2)n1`: the inhibition was determined as 2.22%.

Consider `c1cncc(CCNCc2ccc(-c3ccc(CNC4Cc5ccccc5C4)cc3)cc2)c1`, for which the inhibition came out at 3.87%.

`Clc1ccccc1OCc1ccccn1`: the inhibition came to 2.66%.

With `COc1cc(CN2CCC(N3CCc4cc(NC(=O)c5cc(C)on5)ccc43)C2)ccc1F` (stereo not given), the inhibition was determined as 3.34%.

With `O=C(CCCCCNC(=O)c1ccc(O)c(-c2cccc(C(F)(F)F)c2)c1)NCCN1CCCCC1`, the inhibition is 0.5%.

As for `CN(C)c1ccc(CN2CCC(NC(=O)c3ccc(-c4cccc(C(F)(F)F)c4)s3)CC2)cc1`, the inhibition was determined as 5.11%.

Take `CC1CN(c2cnn(C/C=C/c3ccc(NC(=O)c4ccc5nonc5c4)cc3)c(=O)c2Cl)CC(C)N1` (stereo not given): the inhibition was determined as 3.26%.

Consider `COCCNCc1ccc(-c2ccccc2CNC2CCN(Cc3ccccc3)CC2)cc1`, for which the inhibition is -0.28%.

On to `O=C(Nc1cccc(F)c1)N1CCC(CN2CCOC(c3ccccc3)(c3ccccc3)C2)CC1`, for which the inhibition turned out to be 5%.

With `O=S(=O)(NC1=NCCC1)c1cccc(Nc2nc(C(F)(F)F)nc3ccccc23)c1`, the inhibition is -3.08%.

On to `COC(=O)CCCCCOc1cc(Cc2cnc(N)nc2N)cc(OC)c1OC`, for which the inhibition was found to be 0.35%.

With `C=CCCCNCC(NCCCNc1cc(=O)c2ccccc2[nH]1)c1cc(Br)cc(Br)c1` (stereo not given), the inhibition was 0.77%.

For the molecule `N=c1c(C(=O)NCc2ccccc2)cc2c(=O)n3ccccc3nc2n1CCc1ccccc1`, the inhibition turned out to be 2.34%.

For the molecule `Nc1nccc2ccc(-c3ccc(Oc4ccccc4)cc3)cc12`, the inhibition was found to be 12.2%.

As to `Oc1cc(NC[C@@H]2CCC[C@@H]2NCc2ccc(Cl)c(Cl)c2)nc2ccccc12`, the inhibition turned out to be 7.45%.

Turning to `COc1ccc(NC(=O)[C@H](Cc2ccccc2)Nc2nc(NCCN3CCCC3)ncc2C)cc1`, the inhibition turned out to be 3.02%.

On to `Cc1cc(N[C@@H](Cc2ccccc2)C(=O)NCCOc2ccccc2)nc(NCc2ccccc2C)n1`, for which the inhibition turned out to be 4.21%.

Consider `O=C(Nc1cccc(CN2CCCN(Cc3ncc[nH]3)CC2)c1)c1ccc2ccccc2c1`, for which the inhibition was 1.4%.

`O=C(NC1CCN(Cc2ccccc2)CC1)c1cc(-c2ccncc2)nc2ccc(Cl)cc12`: the inhibition is 0.14%.

`Cc1cc(N[C@@H](Cc2ccccc2)C(=O)NCCc2ccccc2)nc(NCCc2ccccc2)n1`: the inhibition came to 4.38%.

On to `O=C(NCC(c1ccc(C(F)(F)F)cc1)N1CCCC1)c1cc(-c2ccncc2)c(-c2cccc(O)c2)o1` (stereo not given), for which the inhibition is -0.08%.
